Many of the other results were omitted from the sample, so hits are more common in it than they were.
NS1 inh: qHTS Assay for Inhibitors of Influenza NS1 Protein Function | Potency, µM (series often up to 46.1 µM), for inactives: at the highest dose activity, positive = more growth | 270,000 compounds, 0.4% hits; calls by dose curve; note: actives are rising curves; nearly all actives have a fitted effect of over 50% in size
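In this qHTS, NS1 from influenza A is expressed in budding yeast, where it slows growth. Cells are switched from glucose to 2% galactose medium (pH 6.0, -URA), treated with compound, and growth recovery is read at OD600.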
Cruzain noTriton: qHTS Assay for Promiscuous and Specific Inhibitors of Cruzain (without detergent); purified cruzain, Z-FR-AMC fluorescence, no detergent; Potency, µM, inactives show max response, negative = inhibition, actives largely listed as inhibitors; 200,000 compounds, 2.3% hits;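 note: plate controls were enzyme without inhibitor for no effect and buffer without enzyme for full effect; nearly all actives have a fitted effect of over 40% in size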
Target sequence (P25779 123-467 limits assumed): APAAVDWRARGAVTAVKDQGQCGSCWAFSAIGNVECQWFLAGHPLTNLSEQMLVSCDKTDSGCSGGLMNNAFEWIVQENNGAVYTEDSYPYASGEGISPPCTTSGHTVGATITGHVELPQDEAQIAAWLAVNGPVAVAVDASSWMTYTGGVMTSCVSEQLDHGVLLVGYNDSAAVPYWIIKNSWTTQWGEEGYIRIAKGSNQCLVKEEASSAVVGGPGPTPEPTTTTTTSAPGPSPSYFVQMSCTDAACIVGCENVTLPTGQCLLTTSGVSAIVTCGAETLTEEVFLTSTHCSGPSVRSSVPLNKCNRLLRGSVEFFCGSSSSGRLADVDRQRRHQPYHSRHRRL
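Detergent-free condition (0.00005% Triton X-100) in acetate buffer pH 5.5 with DTT. 1.5 nM enzyme and compound were pre-mixed 15 min, then 2 uM Z-FR-AMC substrate added; reaction progress from fluorescence change between first and third reads (60 s).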
Cruzain Triton: qHTS Assay for Promiscuous and Specific Inhibitors of Cruzain (with detergent); purified cruzain, Z-FR-AMC fluorescence, 0.01% Triton; Potency, µM, inactives show max response, negative = inhibition, actives largely listed as inhibitors; 200,000 compounds, 0.43% hits; AID 1478, 2009;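 note: plate controls were neutral wells for no effect and buffer without enzyme for full effect; nearly all actives have a fitted effect of over 40% in size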
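Detergent-containing run (0.01% Triton X-100) in acetate buffer pH 5.5 with 5 mM DTT: enzyme at 1.5 nM final, 15 min compound preincubation at room temperature, then 2 uM Z-FR-AMC substrate. Activity taken as 60 s fluorescence increase at 360/450 nm.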
Starred values were filed as active, the others as inactive; u = inconclusive; x = no result given. Unless noted, calls come from the whole dose curve; as a rule, active = well fitted curve in the direction sought with a large enough effect; inconclusive = small, poorly fitted or top-dose-only effect, or another doubt; inactive = no such curve, though single readings can be large; an effect the other way counts as inactive or inconclusive. Potency is the fitted concentration of half-maximal effect.

SMILES | NS1 inh | Cruzain noTriton | Cruzain Triton
Cc1cccc(NC(=O)CSC2=Nc3ccccc3C3=NC(CCC(=O)NCc4ccc(F)cc4)C(=O)N23)c1 (stereo not given) | x | 2% | -1%
O=C(CSc1nc(O)cc(=O)[nH]1)Nc1ccc2c(c1)CCC2 | 25% | 16µM* | -11%
COCCNC(=S)NCCCNc1nc2cc3c(cc2cc1C#N)OCO3 | 26% | u | 18µM*
CC(=O)NCCC(=O)Nc1nc(-c2cccs2)c(-c2cccs2)s1 | 3% | u | -6%
Cc1ccc(-c2cc(C(=O)NC3CCCCC3)no2)cc1 | -62% | x | x
CCc1ccc(OCC(=O)N/N=C/c2cc([N+](=O)[O-])ccc2N2CCCCCC2)cc1 | -4% | u | -4%
CC1=C(C(=O)Nc2ccccc2)C(c2ccco2)C(C#N)=C(SCc2ccccc2)N1 (stereo not given) | -2% | 20µM* | -5%
O=C(NCC1CCOCC1)c1ccc(OC2CCN(Cc3ccccn3)CC2)cc1 | 6% | x | x
CCN(Cc1ccccc1)c1ccc(/C=N/NS(=O)(=O)c2cccc([N+](=O)[O-])c2)cc1 | 0% | 25µM* | -7%
C/C(=N/NC(=O)c1ccc(Br)s1)c1ccncc1 | -19% | x | x
Cc1ccc2c(c1)c(=O)c1c3n2CCN(CC#N)C3CC1 (stereo not given) | 4% | x | x
COc1cccc(CN2CCN(Cc3ccc4c(c3)OCCO4)CC2CCO)c1 (stereo not given) | 3% | x | x
NC(=S)N/N=C/c1ccc2ccccc2c1 | 12% | 0.79µM* | 2.2µM*
COc1cccc(/C=N/NC(=O)CC(=O)NCCc2ccc(OC)c(OC)c2)c1 | 4% | 9% | -2%
N#Cc1ccccc1Cn1c(-c2cscn2)nc2ccccc21 | -7% | 6% | -3%
COc1ccc(S(=O)(=O)N2CCC(c3nc4ccccc4s3)CC2)cc1OC | x | 1% | 5%
Cc1ccc2nc(N3C(=O)C(O)=C(C(=O)c4ccco4)C3c3ccc(C)o3)sc2c1 (stereo not given) | 21% | x | x
CCC(=O)N1c2ccc(C)cc2C2=NNC(=S)NC21O (stereo not given) | 0% | 0.63µM* | u
CCOC(=O)N1CCN(CC(O)COc2ccc(C)cc2C(C)(C)C)CC1 (stereo not given) | -21% | 20% | 0%
COc1ccc(C)cc1N(C(=O)c1ccccc1)c1nc2ccccc2s1 | 7% | u | -4%
Cc1ccc(OCCSc2nnc(NC(=O)c3ccco3)s2)cc1 | -1% | 25µM* | 4%
Cc1ccc(N2C(=O)NC(=O)C3(Cc4ccccc4N4CCCC43)C2=O)cc1 (stereo not given) | u | -20% | -4%
CCOc1ccc(CCNC(=O)c2ccc3c(c2)c(C)c(C)n3Cc2ccccc2)cc1OCC | x | u | 0%
O=S(=O)(c1ccccc1)N1CCC2(CC1)CN(c1ccccc1)C2 | x | u | 3%
Cc1ccc(NC(=S)NC(NC(=O)C(C)(C)C)C(Cl)(Cl)Cl)c(C)c1 (stereo not given) | -16% | 10% | 4%
SMILES | NS1 inh | Cruzain noTriton | Cruzain Triton
CC[n+]1c(/C=C/C=C/N(C(C)=O)c2ccccc2)sc2ccccc21 | u | 20µM* | -4%
CCc1ccc(NC(=O)c2ccc3c(c2)c(C)c(C)n3Cc2ccccc2)cc1 | x | 13µM* | 2%
Cc1ccccc1N=Nc1ccc(O)c2ncccc12 | -16% | 20µM* | 0%
COc1ccc(-c2oc(NC(C)=O)c(C#N)c2-c2ccc(OC)cc2)cc1 | 5% | 16% | -9%
CC1CCC/C(=N\NC(=S)Nc2ccccc2)C1 (stereo not given) | 7% | -7% | 14µM*
COc1ccc(OC)c(CNC(=O)c2cnc(N(C)C)nc2)c1 | x | -8% | 0%
O=c1ccc(Cc2ccc(Cl)cc2)n[nH]1 | 2% | x | x
O=C1c2ccccc2NC(c2ccc(O)cc2)N1Cc1ccco1 (stereo not given) | 11% | 1% | -10%
Cc1cc(C(=O)CN2C(=O)NC3(CCCc4ccccc43)C2=O)c(C)n1Cc1ccccc1 (stereo not given) | 15% | 25µM* | -3%
Cc1cccc(N2CCN(C(=O)c3cc4ccc5cccnc5c4[nH]3)CC2C)c1 (stereo not given) | x | 13µM* | -7%
CCOc1ccc(C2=NC(c3cccs3)=Nc3ccc(C(C)C)cc3N2)cc1 | x | 3.2µM* | -7%
CCN(CC)Cc1c(O)c(Cl)cc2c3c(c(=O)oc12)CCCC3 | u | -22% | u
O=C1CCC(=O)N1N1C(=O)C2C3c4ccccc4C(c4ccccc43)C2C1=O (stereo not given) | -5% | x | x
COc1cccc(-c2ccc3ncnc(NC4CCNCC4)c3c2)c1 | x | 2% | -2%
Cc1cccc(C(=O)N2CCc3cc(-c4nc(NC(=O)Cn5nnc6ccccc6c5=O)sc4C)ccc32)c1 | u | 10µM* | -4%
Cc1ccc(-n2nc3c(=O)n(C(C)C(=O)NCCc4cccs4)nc(C)c3c2C)cc1 (stereo not given) | 16% | x | x
Cc1ccc2c(c1)C(c1ccccc1)N(C(=O)c1ccc(Br)o1)CC(=O)N2 (stereo not given) | 25% | -10% | -7%
CN(C)c1ccc(/C=N/NC2=NS(=O)(=O)c3ccccc32)cc1 | -6% | x | x
Cc1ccc(Nc2ncnc3onc(C)c23)cc1Cl | x | -3% | -2%
Cc1ccc(-c2noc(CN(C)C(=O)Nc3ccc(F)cc3)n2)cc1 | -2% | x | x
COc1cc(C2C(=O)N(C3CCCCC3)CC(=O)N2CCc2ccccc2)ccc1OC(C)C (stereo not given) | x | 2% | 0%
O=C(CCN1CCCCC1)c1ccccc1 | 14% | -13% | -5%
CCn1c(C)nc2cc(C(=O)NNC(=S)Nc3ccccc3Cl)ccc21 | -1% | -6% | -1%
Cc1cc(C)c2cc(C#N)c(N3CCCN(C(=O)c4cnccn4)CC3)nc2c1 | -4% | x | x
O=C(NCc1ccco1)c1ccc2c(c1)N(Cc1ccccc1)C(=O)c1ccccc1S2 | x | u | 1%
SMILES | NS1 inh | Cruzain noTriton | Cruzain Triton
O=C(CNC(=O)c1ccc(Cl)cc1)OCc1nc2ccccc2s1 | -4% | 16µM* | 14µM*
Cc1c(C)n(Cc2ccccc2)c2ccc(C(=O)NCc3ccco3)cc12 | x | u | -5%
CCCCCCC(=O)Nc1nc(C)c(-c2csc(Nc3cc(OC)ccc3OC)n2)s1 | 13% | 10µM* | -2%
CCn1c(C)c(/C=N/Nc2nc3ccccc3s2)c2ccccc21 | 9% | 13µM* | -1%
CCOc1ccc(N(CC(=O)NC(C)C)C(=O)CCC(=O)Nc2ccccn2)cc1 | 15% | x | x
COC(=O)CSc1ccc(C#N)c(SCC(=O)OC)c1 | -4% | -22% | -7%
O=C(Nc1ccccc1)/C(=C/c1ccccc1)c1ccccc1 | 17% | 13µM* | -3%
Cc1ccc(N2C(=O)CC(Sc3nc(-c4ccccc4)c4cc(Cl)ccc4n3)C2=O)c(C)c1 (stereo not given) | 1% | 16µM* | -8%
Cc1ccc(CN2CCSc3ccc(C(=O)NCC(C)c4ccccc4)cc32)cc1 (stereo not given) | x | -9% | -6%
O=C(NNC(=O)c1cc2cc3ccccc3nc2s1)c1cccc(Cl)c1 | -6% | 25µM* | u
COc1ccc(OC)c(-c2cc(C(F)(F)F)c3c(n2)sc2c(O)cc(=O)[nH]c23)c1 | 3% | 9% | -2%
CCOC(=O)C1=C(c2ccccc2)N=c2s/c(=C\c3cccc(O)c3)c(=O)n2C1c1cccs1 (stereo not given) | -47% | -4% | -4%
COc1ccc(CNC(=O)Cn2c(=O)c3cccn3c3ccccc32)cc1 | x | 32µM* | -2%
CCOc1ccc(-c2cc(C(=O)Nc3ccc4c(c3)OCCO4)c3ccccc3n2)cc1 | -3% | u | -5%
